Calls of active or inactive are those of the source. Unless noted, the rule behind the calls is not given here.
What was measured:
[1] = A549 cell viability effects, profiling panel, calcein-AM fluorescence, 48 h, basal (AID 1162); details: higher = more signal; note: test concentration not given here
[2] = adipocyte viability effects, profiling panel, cell-based, 3T3-L1 adipocytes, calcein-AM fluorescence, 48 h, basal (AID 1163); details: 3T3-L1 adipocytes viability, higher = more signal; note: test concentration not given here
[3] = HepG2 cell viability effects, profiling panel, calcein-AM fluorescence, 48 h, basal (AID 1164); details: higher = more signal; note: test concentration not given here
[4] = MM1S cell viability effects, profiling panel, calcein-AM fluorescence, 48 h, basal (AID 1165); details: higher = more signal;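 note: viability of MM1S multiple myeloma cells under basal unstimulated conditions; test concentration not given here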
[5] = basal RPMI8226 viability, no added stimulus, profiling panel, cell-based, calcein-AM fluorescence, 48 h, PK04 Diversity Set (AID 1166); details: RPMI8226 myeloma viability, higher = more signal;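 note: cells grown under basal conditions without added stimulus; test concentration not given here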
[6] = basal HepG2 mitochondrial membrane potential changes, profiling panel, cell-based, JC-1 fluorescence, 24 h, 100 nL compound (AID 1167); details: higher = more signal; note: test concentration not given here
[7] = basal 3T3-L1 adipocyte mitochondrial potential changes, profiling panel, cell-based, JC-1 fluorescence, 3T3-L1 adipocytes, 24 h, 100 nL compound (AID 1168); details: JC-1 mitochondrial fluorescence, higher = more signal, called active from +8 up or from −8 down; note: test concentration not given here
[8] = basal RPMI8226 mitochondrial membrane potential changes, profiling panel, cell-based, JC-1 fluorescence, 24 h, 100 nL compound (AID 1169); details: RPMI8226 myeloma, JC-1 mitochondrial potential fluorescence, higher = more signal; note: test concentration not given here
[9] = basal MM1S mitochondrial membrane potential changes, profiling panel, cell-based, JC-1 fluorescence, 24 h, 100 nL compound (AID 1170); details: higher = more signal; note: test concentration not given here
[10] = A549 lung cancer cell viability effects, profiling panel, resazurin fluorescence, 24 h, PK04 Diversity Set (AID 1171); details: higher = more signal, called active from +8 up or from −8 down; note: test concentration not given here
[11] = HepG2 liver cancer cell viability effects, profiling panel, resazurin fluorescence, 24 h, PK04 Diversity Set (AID 1172); details: higher = more signal; note: test concentration not given here
[12] = basal S. cerevisiae growth modulation, no modifier, primary screen, OD600, strain BY4716, 24 h, basal condition (AID 1173); details: OD600, 24 h, higher = more signal, called active from +8 up or from −8 down
[13] = MM1S myeloma cell viability, profiling panel, resazurin fluorescence, basal, 24 h, PK04 Diversity Set (AID 1174); details: higher = more signal, called active from +8 up or from −8 down;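 note: MM1S multiple myeloma cell line; test concentration not given here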
[14] = target: Dihydroorotate dehydrogenase (quinone), mitochondrial (Plasmodium falciparum (isolate 3D7)) (UniProt Q08210); test: PfDHODH enzyme inhibitors, primary screen, biochemical, C-terminal His tag, absorbance 600 nm (AID 1175); details: DCIP absorbance 600 nm, higher = more signal, called active from +8 up or from −8 down;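 note: recombinant parasite enzyme with a five histidine tag at its C terminus; test concentration not given here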
[15] = P. aeruginosa biofilm formation inhibitors, primary screen, strain PAO1, LB-PBS medium, absorbance 600 nm (AID 1176); note: test concentration not given here; details: P. aeruginosa PAO1 growth/biofilm, A600, 12 h; higher = more signal
[16] = S. cerevisiae RM11-1a growth modifiers, primary screen, strain RM11-1a, OD600, basal, 24 h (AID 1177); details: OD600, 24 h, higher = more signal, called active from +8 up or from −8 down;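 note: cultures grown under basal conditions with no added stressor; test concentration not given here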
[17] = E. coli acrAB mutant growth effects, primary screen, E. coli filamentation inducers, strain DRC39, OD650, 24 h (AID 1178); details: higher = more signal, called active from +8 up or from −8 down;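 note: growth measured as culture turbidity by optical density at 650 nm; test concentration not given here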
[18] = E. coli acrAB mutant growth effects, primary screen, E. coli filamentation inducers, strain DRC39, OD650, 48 h (AID 1179);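 note: screen aims at cell division blockers that make cells filament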; details: E. coli DRC39 delta-acrAB growth, higher = more signal, called active from +8 up or from −8 down
[19] = RPMI8226 myeloma cell viability, profiling panel, resazurin fluorescence, basal, 24 h, PK04 Diversity Set (AID 1180); details: higher = more signal;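 note: RPMI8826 multiple myeloma cell line at 5000 cells per well; test concentration not given here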
[20] = target: E3 ubiquitin-protein ligase XIAP (Homo sapiens) (UniProt P98170); test: XIAP binders, primary screen, biophysical, small-molecule microarray, fluorescence 635 nm (AID 1181); details: small-molecule microarray binding, higher = more signal;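 note: score merges 667 nm emission and signal to noise over triplicate slides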
Chain of E3 ubiquitin-protein ligase XIAP (Homo sapiens) (P98170 whole entry, looked up): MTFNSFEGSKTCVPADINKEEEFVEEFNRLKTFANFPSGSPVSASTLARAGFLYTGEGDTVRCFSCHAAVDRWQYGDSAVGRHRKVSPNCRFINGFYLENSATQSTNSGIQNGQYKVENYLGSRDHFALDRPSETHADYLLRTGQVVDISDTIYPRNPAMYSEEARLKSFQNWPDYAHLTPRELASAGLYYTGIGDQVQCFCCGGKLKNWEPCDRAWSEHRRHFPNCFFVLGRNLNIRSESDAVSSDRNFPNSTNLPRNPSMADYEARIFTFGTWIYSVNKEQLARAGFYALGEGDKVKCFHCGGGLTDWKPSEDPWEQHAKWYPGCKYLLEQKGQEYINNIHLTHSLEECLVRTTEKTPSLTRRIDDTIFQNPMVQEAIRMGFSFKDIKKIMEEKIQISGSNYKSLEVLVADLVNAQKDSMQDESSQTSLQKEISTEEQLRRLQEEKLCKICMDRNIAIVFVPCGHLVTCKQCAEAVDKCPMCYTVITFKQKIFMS

Chain of Dihydroorotate dehydrogenase (quinone), mitochondrial (Plasmodium falciparum (isolate 3D7)) (Q08210 whole entry, looked up): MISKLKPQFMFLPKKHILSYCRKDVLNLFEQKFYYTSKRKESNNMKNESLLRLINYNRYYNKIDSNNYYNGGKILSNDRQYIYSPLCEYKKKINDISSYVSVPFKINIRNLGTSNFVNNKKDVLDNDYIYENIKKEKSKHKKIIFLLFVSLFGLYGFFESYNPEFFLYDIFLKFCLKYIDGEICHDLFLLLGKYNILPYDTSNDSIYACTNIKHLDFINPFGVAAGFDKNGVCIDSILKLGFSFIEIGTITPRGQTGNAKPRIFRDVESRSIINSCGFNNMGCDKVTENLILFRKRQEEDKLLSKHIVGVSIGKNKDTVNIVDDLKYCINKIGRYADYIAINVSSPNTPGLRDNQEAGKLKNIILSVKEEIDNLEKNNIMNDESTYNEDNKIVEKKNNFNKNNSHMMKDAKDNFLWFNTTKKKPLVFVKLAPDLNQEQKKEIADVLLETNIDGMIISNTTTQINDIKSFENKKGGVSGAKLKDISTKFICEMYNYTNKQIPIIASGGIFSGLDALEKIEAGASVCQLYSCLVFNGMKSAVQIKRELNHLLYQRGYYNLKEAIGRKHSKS

Row | Structure (SMILES) | z-score [1] | z-score [2] | z-score [3] | z-score [4] | z-score [5] | z-score [6] | z-score [7] | z-score [8] | z-score [9] | z-score [10] | z-score [11] | z-score [12] | z-score [13] | composite z-score [14] | z-score [15] | z-score [16] | z-score [17] | z-score [18] | z-score [19] | composite z-score [20]
1 | O=C1NC(=O)C2C1C=CC(C(O)c1cccs1)N2Nc1ccccn1 (stereo not given) | 1.74 | -0.508 | 0.714 | 0.119 | 1.13 | 0.674 | 0.112 (inactive) | 0.268 | 0.0729 | -1.06 (inactive) | -0.687 | 0.0408 (inactive) | -1.71 (inactive) | 0.566 (inactive) | 0.916 (inactive) | 0.623 (inactive) | -0.0795 (inactive) | 0.0691 (inactive) | 0.398 | 0.174
2 | O=C1OCCC/C=C\[C@H]2OC34C=CCN(Cn5nnc6ccccc65)C(=O)[C@H]3N(CCCO)C(=O)[C@@H]4C12 (stereo not given in full) | -0.745 | 0.737 | -0.395 | 1.25 | -0.284 | -0.313 | 1.16 (inactive) | -0.0773 | -0.73 | 0.651 (inactive) | 0.558 | 0.351 (inactive) | 0.42 (inactive) | -0.0502 (inactive) | 0.77 (inactive) | -0.44 (inactive) | 0.339 (inactive) | 0.0024 (inactive) | 0.702 | 0.301
3 | NC(=O)[C@]1(Cc2ccccc2)N=C(c2ccc(OCCCO)cc2)O[C@@H]1c1ccccc1 | -0.399 | 0.879 | -0.603 | -0.598 | -1.94 | -1.43 | -0.517 (inactive) | -0.775 | 1.18 | -0.784 (inactive) | -0.3 | -1.06 (inactive) | -1.02 (inactive) | 0.417 (inactive) | 0.246 (inactive) | 0.569 (inactive) | 0.0671 (inactive) | -1.24 (inactive) | -0.189 | 0.16
4 | CO[C@H]1O[C@H](CO)[C@@H](OC(=O)Nc2ccccc2-c2ccccc2)[C@H](OC(=O)Nc2ccccc2-c2ccccc2)[C@H]1OC(=O)Nc1ccccc1-c1ccccc1 | -1.46 | 1.22 | -1.31 | -1.4 | -1.44 | -0.0136 | 0.908 (inactive) | -0.87 | 0.116 | -2.56 (inactive) | -1.04 | 1.95 (inactive) | -1.6 (inactive) | -0.236 (inactive) | 1.45 (inactive) | 4.43 (inactive) | 0.494 (inactive) | -0.0039 (inactive) | -1.6 | 1.26
5 | O=C1c2ccccc2[C@](Cc2ccccc2I)(C(=O)O)[C@H](c2ccc(CO)cc2)N1Cc1ccccc1C(F)(F)F | -0.26 | -0.24 | 0.458 | -1.58 | -2.58 | -0.51 | -0.476 (inactive) | -0.832 | -0.478 | 0.427 (inactive) | 1.02 | -0.874 (inactive) | 0.283 (inactive) | 0.833 (inactive) | -0.0528 (inactive) | 0.893 (inactive) | -0.0217 (inactive) | -0.0555 (inactive) | 0.0019 | 0.12
6 | COc1ccc([Si](C)(C)[C@H]2[C@H](CC(=O)N3Cc4ccccc4C[C@H]3CO)O[C@@]3(C(=O)N(Cc4cccc(I)c4)c4ccccc43)[C@@H]2C)cc1 | -0.817 | 0.0894 | -0.693 | -2.42 | -4.12 | 1.33 | 0.814 (inactive) | -1.06 | -0.605 | -1.84 (inactive) | -0.779 | -1.08 (inactive) | -2.22 (inactive) | -1.01 (inactive) | 1.13 (inactive) | 1.55 (inactive) | 0.517 (inactive) | -0.152 (inactive) | -1.59 | -0.157
7 | C=CCC(OC(C)=O)[C@@H]1[C@@H](N(Cc2cc3ccccc3o2)C(=O)c2cccc3ccccc23)c2cc(OCCCO)ccc2N1C(=O)Cc1ccc(OC)cc1 (stereo not given in full) | 0.323 | 1.28 | 0.222 | 0.381 | -1.05 | 2.46 | -0.0309 (inactive) | 0.181 | 0.177 | -1.38 (inactive) | -1.29 | -0.149 (inactive) | -1.17 (inactive) | 0.507 (inactive) | -0.334 (inactive) | 0.196 (inactive) | -0.386 (inactive) | -0.725 (inactive) | -1.17 | 0.211
8 | Cc1ccc(S[C@]2(C(=O)NCCCN(C)C)CC(=O)N(C(C)C)[C@@H]2c2ccc(CO)cc2I)cc1 | 2.16 | -0.054 | 0.498 | -3.07 | -1.37 | 2.47 | 1.06 (inactive) | -0.423 | -2.32 | 0.505 (inactive) | 0.533 | -3.52 (inactive) | -3.69 (inactive) | -0.0857 (inactive) | 0.668 (inactive) | -1.31 (inactive) | 0.847 (inactive) | 1.52 (inactive) | -2.67 | -0.145
9 | [N-]=[N+]=NCc1ccccc1C[C@]1(C(=O)N2CCOCC2)N=C(c2ccc(OCCCO)cc2)O[C@H]1c1ccccc1 | -0.55 | -0.0649 | -1.56 | -2.06 | -4.4 | -0.155 | -0.296 (inactive) | -1.16 | -2.08 | -0.832 (inactive) | -0.552 | -0.34 (inactive) | -2.29 (inactive) | 1.44 (inactive) | -0.537 (inactive) | 0.328 (inactive) | 0.685 (inactive) | 0.694 (inactive) | -4.46 | -0.0884

— PubChem BioAssay
